Measurements reported in article PMC12136788.
Numbering of substitutions follows the chain as printed. Whole data set: some 24,000 sequences, median “enrichment r” near 0.99, cut for the highest 2% near 3.7. This excerpt belongs to a sample that is enriched for the highest values.

T1: UNK ZnF1-3 (human, UniProt Q9C0B0 31-174)
T1 sequence: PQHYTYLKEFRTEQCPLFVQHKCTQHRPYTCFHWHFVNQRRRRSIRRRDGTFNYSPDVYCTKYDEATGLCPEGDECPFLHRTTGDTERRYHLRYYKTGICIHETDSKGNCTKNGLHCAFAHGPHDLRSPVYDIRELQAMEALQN

B1: chr16:94664741:94664742:+_ENSMUSG00000040785_ENSMUST00000117648|mus_hu|mus_mus_mus_hu_False|8_68 (ssRNA)
RNA: GGGAGUUCUACAGUCCGACGAUCUGGUACUGAUCUUGGUAGCUGAUAUUCAGGAGAAAGGCUGGCCAAAGGUGUGUAUAUGCUGGUGUACUGGGGCAAACCUGGUAACACGUUUAUGUAUGCUGGCCGCUGGGUGAUGAUAUCCAACAGAGGAUUGAGCAUCA
B2: chrX:53596632:53596633:-_ENSG00000086758_ENST00000262854|hu_mus|FALSE|FALSE (ssRNA)
RNA: GGGAGUUCUACAGUCCGACGAUCGGCGUGCUUCUCUGUACUCUCAGCCAUAGCAAGCGCCCGUCCCAGGGCUGCUUUCACUUCAUUCACUAGGGCCACUUGAGCAUCUGUGCCACUCCCCGCAGCAGCCAGACUUGCAAGGAACAACAGAGGAUUGAGCAUCA
B3: chr12:39756943:39756944:-_ENSG00000139116_ENST00000544797|hu_mus|hu_hu_hu_mus_False|18_98 (ssRNA)
RNA: GGGAGUUCUACAGUCCGACGAUCGGUUUGGCUGUUACCCCCGAGGGAAUCCUGCAAGAGUCUUGUCAGCUUAGAGUCUCUGUAAGGGACAUGGGUGGCUCUCUUGCUCUUGUCCCCCAAGGCACUUAUUACAUUCCCAAGAGCCAACAGAGGAUUGAGCAUCA
B4: chr12:96663167:96663168:+_ENSG00000111145_ENST00000228741|hu_mus|FALSE|FALSE (ssRNA)
RNA: GGGAGUUCUACAGUCCGACGAUCUCUGGGUCCACAGGAGAAUCAUGGUAGUUGGAAGAAAAGGAAUCAACAGGCAGACUUACAGUCAUGGGAACAUUUCCAACCAGCGUUUAUAGUUUAAAGGUCGACAGAAGGUCAUCUUGUCAACAGAGGAUUGAGCAUCA
B5: chr7:75932113:75932114:+_ENSG00000106211_ENST00000248553|hu_hu|hu_hu_hu_mus_False|8_48 (ssRNA)
RNA: GGGAGUUCUACAGUCCGACGAUCCUGCGACCACUCAUCGGGCAACCGGGGCACCCCGAAAGCUUGAUCGAAGAGGCGGCUGUGUGCGUACCAGUCGUCCCGGAAUGGUUCCCAGCUCGGGCUCCGCAGCGAGAAGGAGGGCACCAACAGAGGAUUGAGCAUCA
B6: 19974894_19982776_1293_CDS_ENSMUSG00000002428_ENSMUST00000002502|mouse|control|control (ssRNA)
RNA: GGGAGUUCUACAGUCCGACGAUCAAUGUACUGUACAGAAAUUUUUCUUCUCUUAGGGCAGACGCUAGACAGCUGCGACAGAGUACAGCUACUCUUCUCCGGAGUUCCUGAAAUACUGGGUUCUUCACCACACGUGGAUGACUCCAACAGAGGAUUGAGCAUCA
B7: chr1:151206805:151206806:+_ENSG00000143398_ENST00000349792|hu_hu|FALSE|FALSE (ssRNA)
RNA: GGGAGUUCUACAGUCCGACGAUCCUUCUCUCGCUCUUUCUGGGAAGCCCGCCGUUUGUAGGUUGAGCCUUUGAGGUCAUAUUUGAUAUGCAUUUUUACCGAUCUUGGUAAAAGAUUGUUCAUCACCACAAUCCGAAUGUUCUUCAACAGAGGAUUGAGCAUCA
B8: chr1:84720644:84720645:-_ENSMUSG00000026219_ENSMUST00000027421|mus_hu|FALSE|FALSE (ssRNA)
RNA: GGGAGUUCUACAGUCCGACGAUCUGAAUUUUAAAUUAGAUCUUAACUGGAGAGAACAUGGGACAACAGAAGCCCAUGGGUAACGAAAAUUUGAGAACUGUGAGUUGUAUACAAAAAAAAAACUGUGAGCUGCACAGAUAAUAACAACAGAGGAUUGAGCAUCA
B9: chr1:95362928:95362929:-_ENSG00000117519_ENST00000538964|hu_hu|motif|central (ssRNA)
RNA: GGGAGUUCUACAGUCCGACGAUCAGACCACAUUUAGCAAUAAGCAUGAGUUUAGUCUUCCAUGUAGAAACCAGAUACACGGAACUGUAAAAAAAAAAAAAAAAAAAAAAAGUUUCCUAUUGUUUGAAAAUACCAGUUUAAUAUCAACAGAGGAUUGAGCAUCA
B10: chr17:64801638:64801639:+_ENSG00000154229_ENST00000413366|hu_mus|hu_hu_hu_mus_False|1_98 (ssRNA)
RNA: GGGAGUUCUACAGUCCGACGAUCUAUAUAUAUAUAUAUAUACACACACAUAUAUAGUAAAACCCUAGUUAAACGUGUAAAGUAGCCAUUCAUUUUUAAAAUUACAUCUACAUUAAAAAAUUAAUAUAUCUGAUAGAGUGCCCACAACAGAGGAUUGAGCAUCA
B11: chr11:9468696:9468697:+_ENSG00000205339_ENST00000379719|hu_hu|FALSE|FALSE (ssRNA)
RNA: GGGAGUUCUACAGUCCGACGAUCCAUUAACAAUAAUGUGAAAAUUAGAAUUAUGAAUUCAAAAAGCAGUGAAGUCUGAAAAUUUAAAAAGUAGACUAGGUAUUAGGGGAUUAAAGGUAAAGGAAGACGAGAAUGUUUCUUUAACAACAGAGGAUUGAGCAUCA
B12: chr17:64801638:64801639:+_ENSG00000154229_ENST00000413366|hu_mus|hu_hu_hu_mus_False|28_88 (ssRNA)
RNA: B10 RNA with U38C, C42U, A43G, C44U, A53G, A114U, C142A, A143G
B13: chr5:69964302:69964303:+_ENSMUSG00000029208_ENSMUST00000154728|mus_hu|FALSE|FALSE (ssRNA)
RNA: GGGAGUUCUACAGUCCGACGAUCUGCAGUCUGGUUUGUUCGUUGGCUGAAUAAACAUGGGAGCUGAGAGCUCUGGAGAAAUACAGCCAUUUACUGGCUGUGAAAUCUCAAGUUAACUACUCUAAAAUCGCUUCGAUUAUGAAACAACAGAGGAUUGAGCAUCA
B14: chr4:175231952:175231953:+_ENSG00000164118_ENST00000503780|hu_hu|motif|central (ssRNA)
RNA: GGGAGUUCUACAGUCCGACGAUCAUUCAGAAGGUCCAUGUCACUACAAGAAGCGUAGUCUUCACUAACUUCAUUAAACUCGGUAAAUUCAUCAUUCUUUUUAGACAAAAGCAUUUCUGUUUCAAGAAGAGUGACACGACUAAGCAACAGAGGAUUGAGCAUCA
B15: 135118432_135118552_3022_ncRNA_ENSMUSG00000030795_ENSMUST00000128851|mouse|control|control (ssRNA)
RNA: GGGAGUUCUACAGUCCGACGAUCAUGAGCAAUACACUCAAGAUCUUUCUUGUAGUCCACACCUUCCUUCCCAGAUCUAGUUCCUAUAUAUUUGUCUGAGUACAUAUGUAGAAUUGCAUUGACAUCACUAUUUAAUAUAAAUAUCAACAGAGGAUUGAGCAUCA
B16: chr17:64801638:64801639:+_ENSG00000154229_ENST00000413366|hu_mus|hu_hu_hu_mus_False|78_98 (ssRNA)
RNA: B10 RNA with A60G, C62G, C142A, A143G
B17: chr3:25639645:25639646:-_ENSG00000077097_ENST00000264331|hu_mus|FALSE|FALSE (ssRNA)
RNA: GGGAGUUCUACAGUCCGACGAUCAUCAGACAACACAUGACAUUUCAAUGAGUAAAAAAGAGCAUAAAACUGUAUGUGUAAGAACAAAAUGUUAAAAGGCCUACCACAAUAAUAAAAAACCAUCAAUUACAUCAUCACAUUAAACAACAGAGGAUUGAGCAUCA
B18: chr7:90019630:90019631:+_ENSMUSG00000057706_ENSMUST00000082237|mus_hu|motif|central (ssRNA)
RNA: GGGAGUUCUACAGUCCGACGAUCUAUAUCACUGAAUAGAAAAUAUGCUGGGUGAAGCAGAUCUAGAAGAUUUGUCUGAACCGGUAAAAUCUCCAUCCCAACAGAAUACUGUUCAAAACAUUACACAUUUUAUGGUUGUAAUUCCAACAGAGGAUUGAGCAUCA
B19: chr1:225611761:225611762:-_ENSG00000143815_ENST00000272163|hu_mus|hu_hu_hu_mus_True|1_18 (ssRNA)
RNA: GGGAGUUCUACAGUCCGACGAUCCCAGGCCAUCGGCCUCUGACCACUUCACCCUCAACAAACUUCCUACUUGGCAUUUUCUAAAAUUAGUCUGGCCGCGCUCCGGCGGGAACUCCAGACGGCUCCCGACAGUCACCCGCACAGCAACAGAGGAUUGAGCAUCA
B20: chr1:247070963:247070964:-_ENSG00000153207_ENST00000391829|hu_mus|motif|central (ssRNA)
RNA: GGGAGUUCUACAGUCCGACGAUCCUGAUUUGUCCUGUUGAUGUAACUCAGAGUAGAAAUGGCUACUCCCAAUGGGCUUACGGACUGGAAGCACAGGUGGCGCCCCUCUCUCAUCACUCUCUCUCUGAUGUGUGGUACUUCAGCCAACAGAGGAUUGAGCAUCA
B21: chr11:97025304:97025305:-_ENSMUSG00000001440_ENSMUST00000001479|mus_hu|FALSE|FALSE (ssRNA)
RNA: GGGAGUUCUACAGUCCGACGAUCAGCUACUACUCCAUCUGUGUGAUCCUCAUCUCCAGCAAUGUGGUCAAUGAAAGACAGAAUAAAUUCUACUCUGGGUUGUACCAGCAUCACAUCCGGGUGUACGUUCUCCUGAUCCCCCUUCAACAGAGGAUUGAGCAUCA
B22: chr2:25965407:25965408:-_ENSG00000143970_ENST00000336112|hu_hu|motif|central (ssRNA)
RNA: GGGAGUUCUACAGUCCGACGAUCCUGUGCUGCCUGAAUUAAAUCUCUGGCUAGGGUCUUUUCAUCAAAUGUUUGGCCUCGGGUGAACAGGUAAUUCUCCUUACUUAAAGUGGUUUGCUCAUUCAAUGGUAUCUCAGCCUUCACCAACAGAGGAUUGAGCAUCA

Molecular target: T1, UNK ZnF1-3
Assay: nsRBNS (natural sequence RNA bind-n-seq); RBNS binding buffer (assumed for nsRBNS): 25 mM Tris pH 7.5, 150 mM KCl, 3 mM MgCl2, 0.01% Triton X-100, 500 ug/ml BSA, 20 U/ml SUPERase-In, 4 C; UNK is unkempt and MSI1 is Musashi-1; names of the RNAs are library labels; protein concentration not given here; high values mean tight binding

B1 was tested. Which binding signal did it give?
The binding signal was 1.06 enrichment R.

B2 was tested. Which binding signal did it give?
The binding signal was 1.52 enrichment R.

With B3 as the binder, how does the binding signal read?
Its binding signal is 0.694 enrichment R.

With B4 as the binder, how does the binding signal read?
The binding signal was 1.6 enrichment R.

With B5 as the binder, how does the binding signal read?
The binding signal was 1.04 enrichment R.

For B6, which binding signal is on record?
The binding signal was 0.756 enrichment R.

With B7 as the binder, how does the binding signal read?
The binding signal was 0.464 enrichment R.

With B8 as the binder, how does the binding signal read?
Its binding signal is 5.25 enrichment R.

Which binding signal does the source give for B9 here?
The binding signal was 5.33 enrichment R.

For B10, which binding signal is on record?
Its binding signal is 4.56 enrichment R.

Which binding signal does the source give for B11 here?
The binding signal was 5.89 enrichment R.

B12 was tested. Which binding signal did it give?
The binding signal was 3.46 enrichment R.

For B13, which binding signal is on record?
Its binding signal is 0.663 enrichment R.

B14 was tested. Which binding signal did it give?
Its binding signal is 0.772 enrichment R.

With B15 as the binder, how does the binding signal read?
The binding signal was 1.78 enrichment R.

With B16 as the binder, how does the binding signal read?
The binding signal was 3.51 enrichment R.

With B17 as the binder, how does the binding signal read?
The binding signal was 1.63 enrichment R.

Which binding signal does the source give for B18 here?
Its binding signal is 0.76 enrichment R.

How did the binding signal turn out when B19 was run?
Its binding signal is 1.37 enrichment R.

Which binding signal does the source give for B20 here?
Its binding signal is 1.02 enrichment R.

For B21, which binding signal is on record?
Its binding signal is 1.13 enrichment R.

How did the binding signal turn out when B22 was run?
Its binding signal is 0.753 enrichment R.
